# Test results published in ChEMBL document CHEMBL3433997, “St. Jude Leishmania screening dataset” (2016).
# Key:
# Assay type in all cases: functional
# [1] = molecular target: Solute carrier family 2, facilitated glucose transporter member 1 (Homo sapiens) (UniProt P11166); assay: ST_JUDE_LEISH: Cytotoxicity at 2uM final concentration against transgenic Leishmania Mexicana promastigotes LmGLUT1 that are glucose transport deficient and complemented with the human glucose transporter GLUT1. Activity is measured by DNA content using SYBR green in vitro
# [2] = molecular target: Hexose transporter 1 (Plasmodium falciparum) (UniProt O97467); assay: ST_JUDE_LEISH: Cytotoxicity at 2uM final concentration against transgenic Leishmania Mexicana promastigotes LmPfHT that are glucose transport deficient and complemented with the Plasmodium falciparum hexose transporter. Activity is measured by DNA content using SYBR green in vitro
# [3] = molecular target: Glucose transporter (Leishmania mexicana) (UniProt O61059); assay: ST_JUDE_LEISH: Cytotoxicity at 2uM final concentration against transgenic Leishmania Mexicana promastigotes LmGT2 that are glucose transport deficient and complemented with the L. Mexicana glucose transporter 2. Activity is measured by DNA content using SYBR green in vitro
# Chain of Solute carrier family 2, facilitated glucose transporter member 1 (Homo sapiens) (P11166 whole entry): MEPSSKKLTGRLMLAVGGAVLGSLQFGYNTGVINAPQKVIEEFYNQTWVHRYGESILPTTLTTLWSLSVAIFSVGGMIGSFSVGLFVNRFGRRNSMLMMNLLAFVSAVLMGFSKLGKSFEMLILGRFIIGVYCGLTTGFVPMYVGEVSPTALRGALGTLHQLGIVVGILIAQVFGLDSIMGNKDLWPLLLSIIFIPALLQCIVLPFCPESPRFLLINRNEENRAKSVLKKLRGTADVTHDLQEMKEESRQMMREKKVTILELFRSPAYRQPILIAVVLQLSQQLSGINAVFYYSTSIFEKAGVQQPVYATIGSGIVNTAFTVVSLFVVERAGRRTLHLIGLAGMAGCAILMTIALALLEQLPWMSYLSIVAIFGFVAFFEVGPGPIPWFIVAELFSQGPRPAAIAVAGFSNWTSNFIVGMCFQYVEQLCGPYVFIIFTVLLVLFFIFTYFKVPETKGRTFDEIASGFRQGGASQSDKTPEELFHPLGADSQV
Structure (SMILES),inhibition [1],inhibition [2],inhibition [3]
CC(C)(c1ccccc1)c1ccc(O)c(CN2CCOCC2)c1,-0.49%,-1.3%,-0.41%
Clc1cc(Nc2ncnc3sc(C#Cc4ncc[nH]4)cc23)ccc1OCc1ccccn1,-0.91%,5.1%,-0.27%
CC(=O)c1cc(N2CCOCC2)ccc1N,2.03%,1.08%,2.38%
N=c1[nH]c2cccc3ccc4cccc1c4c32,9.96%,9.29%,7.95%
Cc1c(S(=O)(=O)Nc2ccc3nccc(N4CCN[C@H](C)C4)c3c2)sc2ccc(Cl)cc12,-0.53%,0.48%,-2.96%
COc1ccc(CNC2CCN(C)CC2)cc1-c1ccc(S(=O)(=O)NCc2ccccc2)cc1,3.88%,4.24%,5.02%
O=C(/C=C/c1ccc(Cl)c(Cl)c1)N1CCC(CN2CCC(Cc3cc4ccccc4[nH]3)CC2)CC1,0.17%,2.49%,0.81%
CN1CCCN(c2ccnc3cc4c(cc23)N(C(=O)c2ccccc2Cl)CC4)CC1,-0.76%,0.96%,-0.18%
Nc1nccc2ccc(-c3cccc4ncccc34)cc12,1.74%,0.04%,1.15%
COc1ccc(C(=O)NCc2ccc(N)nc2C)cc1Nc1ncc(-c2cccc(N(C)C)c2)cn1,0.19%,-1.36%,1.76%
C=CCn1c(SCc2c(C)noc2C)nc2scc(-c3cccs3)c2c1=O,0.98%,0.21%,-5.13%
CN1CC(c2ccccc2)c2cc(O)c(CN3CCCCC3)cc2CC1Cc1ccccc1 (centres undefined),9.54%,7.19%,6.78%
CC(C)(C)c1cc(Cn2ccnc2)cc(C(C)(C)C)c1O,6.9%,9.32%,4.9%
